# The entries come from a sample that favours hits as a whole.
# Pf Dd2 inh – Plasmodium falciparum Dd2 growth inhibition; P. falciparum Dd2 growth, SYBR Green, 72 h; Potency, µM (highest dose often 28.9 µM), without a hit: top-dose activity, negative = inhibition, hits mostly inhibitors; 120,000 tested, 4.3% active; AID 1347417; active = well fitted inhibition curve with a large enough effect;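 also: plate controls were DMSO vehicle for no effect and reference drug for full effect; nearly all actives have a fitted effect of over 65% in size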
#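 Readout: SYBR Green fluorescence, 485 nm excitation, 535 nm emission, after ~16 h lysis at 37C. Before that, Dd2-infected red cells (2.5% hematocrit) grew 72 h with compound, 29 uM top final concentration.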
# The depositor's hits bear a star; i = inactive; [ ] = remark or other dose. Potency is read from the fitted curve at half-maximal effect.
SMILES,Pf Dd2 inh
COc1ccccc1C(=O)N1CCC2(C1)NC(=O)c1ccccc1CO2 (stereo not given),-23.1%
O=C(N[C@@H]1COCC[C@@H]1Oc1ccc(F)cc1)c1cnc(C2CC2)nc1,-7.0%
COc1ccccc1CC(=O)N1CCCc2ncc(C(=O)NCCOc3ccccc3)cc21,i
O=C(C1CCC(Cn2c(=O)c3sccc3n(Cc3cccc(F)c3)c2=O)CC1)N1CCCCC1 (stereo not given),8.91µM*
CCN1CCCN(C(=O)c2cccnc2)CC12CCOCC2,-5.9%
O=C(c1ccccc1F)N1CCCC(CO)(Cc2ccccc2F)C1 (stereo not given),-8.5%
Cc1ccc(-n2ncc(C(=O)NCc3ccccn3)c2C2CCN(C(=O)OC(C)(C)C)CC2)cc1C,-2.7%
O=C(c1ccccc1)N1CCC2(CC1)C(=O)NN=C2C1CC1,17.2%[44.1 µM]
COCCN1CCCC1c1nc(C2CN(C(=O)c3ncccc3C)C2)no1 (stereo not given),i
COCCO[C@H]1COCCN(S(=O)(=O)c2ccc(F)cc2)C1,7.6%[44.1 µM]
COc1cccc(N2C(=O)NC(=NC3CCCCC3)C23CCN([S+](=O)([O-])c2cccs2)C3)c1 (stereo not given),-9.7%
Cc1nc(N2CCN(C(=O)c3ccc(C)c(F)c3)CC2)cc(C(F)(F)F)n1,-22.8%
O=C(Cn1cccc1-c1nc(-c2ccc3c(c2)OCO3)no1)Nc1ccc(Cl)cc1F,-15.5%
O=C1COc2ccc(Nc3ccccc3F)nc2CN1Cc1ccc(F)cc1,-9.3%[44.1 µM]
CC(=O)c1sc2c(c1C)c(=O)n(-c1ccc(Cl)cc1)c(=O)n2Cc1cc(=O)n2cc(Cl)ccc2n1,1.26µM*
CCOC(=O)N1CCc2c(sc3c2c(=O)n(-c2ccc(CC)cc2)c(=O)n3CC(=O)c2ccc(F)cc2)C1,7.94µM*
CC1CCCN(c2ncnc3c2CN(c2ccccc2F)C(=O)CN3C)C1 (stereo not given),-11.2%
COCCN1C(=O)[C@@H]2C[C@@H](CN2C(=O)c2ccccc2)Oc2ccccc21,13.6%[44.1 µM]
COC1CCC12CCN(C(=O)c1ccc3cc[nH]c3c1)CC2 (stereo not given),-18.5%
COc1ccccc1-c1cc(-c2ccccc2)nc2c(C)noc12,i
Cc1nc(C(C)C)sc1C(=O)N1CCC(=O)N(CC2CC2)C(C(C)C)C1 (stereo not given),-15.3%
COc1ccc(S(=O)(=O)N2CCCC(Cc3noc(-c4cnccn4)n3)C2)cc1 (stereo not given),i
Clc1ccccc1C1(c2ccnc(C3CCCC3)n2)CCNCC1,3.98µM*
CN(C(=O)Cn1cccc1-c1nc(-c2ccc(F)cc2)no1)c1ccccc1,-3.3%
O=C1NCc2ccccc2CC12CCCN2Cc1ccc(F)cc1F (stereo not given),-0.4%
SMILES,Pf Dd2 inh
COc1ccc(N2CCN(Cc3cc(=O)oc4ccc(OC)cc34)CC2)cc1,-12.7%
O=C(Nc1ccc(-c2nnc3n2CCCC3)cc1)c1cc(F)ccc1F,i
CN1CCN(c2ccc(-c3cc4c(ccn4C)c(C(=O)NCc4cccnc4)n3)cc2)CC1,6.31µM*
COc1ccc(-c2ccnc(N[C@H]3CO[C@H]4[C@@H]3OC[C@@H]4NC(=O)NCc3ccccc3)n2)cc1,5.01µM*
Cc1cccc(N2CCN(c3nccc(-c4ccccn4)n3)CC2)n1,-13.5%
Cc1ccc(C(=O)N2CCc3nc(-c4ccccc4)nc(-c4ccc(Cl)cc4)c3C2)cc1,10µM*
C#CCNC(=O)C1CCc2nnc(-c3ccc(Cl)nc3)n21 (stereo not given),33.4%
CN(C)C(=O)C1CN(C(=O)c2ccc3c(c2)OCO3)CC12CCOCC2 (stereo not given),2.2%
O=C(CCC1CCN(C(=O)[C@@H]2C[C@@H]3C=C[C@H]2C3)CC1)Nc1ccc2c(c1)OCCO2,-21.5%
COc1ccc(-c2cn3c(n2)sc2cc(C(=O)NCc4ccccc4OC)ccc23)cc1,-22.6%
Cc1ccsc1C(=O)N1CCC2(CC1)CC(N(C(=O)c1ccccc1)C1CC1)CCO2 (stereo not given),i
Cc1cccc(-n2ncc(C(=O)NCc3ccccn3)c2C2CCN(C(=O)OC(C)(C)C)CC2)c1,10µM*
C[S+](=O)([O-])N1Cc2ccccc2CC2(CCCN(CC3CCNCC3)C2)C1 (stereo not given),-9.6%
N#Cc1ccc(S(=O)(=O)N2CCC(Cc3nc(-c4ccncc4)n[nH]3)C2)cc1 (stereo not given),-9.7%
COc1ccc2c(c1)c(=O)c(C(=O)c1ccc(C)cc1)cn2Cc1ccccc1F,12.6µM*
CC(=O)NC[C@@H]1C=C(C)[C@H](CC(=O)N2CCN(C(C)=O)CC2)C[C@H]1C(C)C,-12.2%[44.1 µM]
Cc1cnc(C2CCN(S(=O)(=O)c3ccccc3)C2)n1C(C)C (stereo not given),3.98µM*
O=C(CCC[C@@H]1[C@H]2CCCN3CCC[C@@H](CN1Cc1cccnc1)[C@@H]23)NCc1cccnc1,10.6%
CCNC(=O)N[C@H]1CO[C@H]2[C@@H]1OC[C@@H]2Nc1nccc(-c2ccc(OC)cc2)n1,i
CCCN1CCC2(CCN([S+](=O)([O-])c3cccs3)CC2)Oc2ccccc21,11.2µM*
COCCn1ncc(N2CCC(NC(=O)C3CCOC3)CC2)cc1=O (stereo not given),18.5%
CN(Cc1cc(C2CC2)n[nH]1)c1nccc(-c2cccnc2)n1,-24.6%
CN(C)[C@H]1CCCCN(C(=O)c2ccc(CSc3ccccn3)cc2)C1,i
O=C(Nc1ccc(-c2nnc3n2CCCC3)cc1)c1cc(-c2ccccc2)n[nH]1,14.1µM*
CC(NC(=O)c1cc2sccc2n1Cc1ccc(F)cc1)c1ccccc1 (stereo not given),i
SMILES,Pf Dd2 inh
Cc1nnc2n1CCC(N(C)C(=O)Cc1ccccc1F)CC2 (stereo not given),19.8%
COc1cccc(NC(=O)Cn2c(=O)n(-c3ccccc3)c(=O)c3c4c(sc32)CCCC4)c1,i
Cc1ccc(C(=O)N2CCC3(CC2)N(C)C(=O)CS3(=O)=O)cc1,2.0%
O=C(O)CCn1ncc2cc(OCc3ccc(-c4cccc(CO)c4)cc3)ccc21,i
COc1ccc([C@H]2C[C@@H](O)[C@@H](O)[C@@H]2NC(=O)Nc2ccc(C(F)(F)F)cc2)cc1,3.16µM*
O=C(CCc1ccnc(N2CCOCC2)c1)N1CCN(C(=O)c2ccco2)CC1,33.6%
O=C(c1cccc(O)c1)N1CC=C(c2cnc3cnc(-c4ccccc4)cn23)CC1,2µM*
O=C(NC1CCCCC1)N1Cc2[nH]cnc2C[C@H]1c1nc(-c2ccncc2)no1,12.6µM*
COc1cccc(CN2C[C@]34C=C[C@H](O3)C(C(=O)N3CCCCC3)C4C2=O)c1 (stereo not given in full),-6.6%
O=C(Cn1cc(S(=O)(=O)c2ccc(F)cc2)c(=O)c2cc3c(cc21)OCO3)Nc1ccccc1,19.3%
Cc1nc(CCNC(=O)C2NCCc3[nH]cnc32)nc2c1CCCC2 (stereo not given),-7.9%
Cn1ncc(N2CCN(CC3(O)CCCNC3)CC2)cc1=O (stereo not given),-2.7%
CCc1ccc(C(=O)N2CCC3(CC2)N=C(c2cccc(Br)c2)NO3)cc1,-12.9%
CC(C)CNC(=O)N1CCCC(c2nn[nH]n2)C1 (stereo not given),5.3%
O=C(C1CC1)N1CCc2nc(-c3ccc(Cl)cc3)nc(-c3ccccc3)c2C1,i
CC(=O)NCCC(=O)N1CCOc2c(O)cc(-c3cccc(Cl)c3)cc2C1,i
O=C(c1cccnc1)N1CCC2(CCCCO2)CC1,-19.6%
CC(=O)Nc1ccc(CN2CCC[C@H]2c2nc(-c3ccc(N4CCC(C(N)=O)CC4)nc3)no2)cc1,i

# Screens: PubChem BioAssay, National Center for Advancing Translational Sciences (NCATS)
